Values joined by “and” are separate entries in the source; they are usually repeats but may differ in a detail not shown here. Equal entries are not always repeated. In all, about 5,500 compounds went through this assay and about 2,000 (36%) were called active. Another 18% or so got no clear call; they are omitted. Some of the results follow. Values without a mark were called inactive. Rule as the data show it: active = normalized growth mostly below about 0.91 (no sharp cut-off); inconclusive = no clear call, values can overlap the other calls; inactive = mostly above about 0.92.
Test: chemical genetic growth profiling, strain panel (AID 1159580);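 also: tested at 20 µM; growth read once vehicle control cultures reached saturation at 30 °C; 1 = growth at the plate median or of vehicle wells; lower values mean less growth of the strain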
Details: S. cerevisiae deletion strains, growth OD

For `O=c1c(O)cc([C@H]2Oc3cc(O)cc(O)c3C[C@H]2O)cc2c([C@H]3Oc4cc(O)cc(O)c4C[C@H]3O)cc(O)c(O)c12`, the normalized growth (locus YAL013W, strain DEP1, active compounds read low) was 1.01, the normalized growth (locus YAL021C, strain ccr4, active compounds read low) was 1.01 and the normalized growth (locus YAL026C, strain drs2, active compounds read low) was 1.04. For the same molecule, the normalized growth (locus YAL030W, strain snc1, active compounds read low) was 1.04, the normalized growth (locus YBL061C, strain skt5, active compounds read low) was 1.03 and the normalized growth (locus YBR009C, strain hhf1, active compounds read low) was 1.04. The normalized growth (locus YBR021W, strain FUR4, active compounds read low) was 1.01, the normalized growth (locus YBR023C, strain chs3, active compounds read low) was 1.02 and the normalized growth (locus YBR171W, strain sec66, active compounds read low) was 1.06. For the same molecule, the normalized growth (locus YBR229C, strain ROT2, active compounds read low) was 0.998, the normalized growth (locus YBR231C, strain swc5, active compounds read low) was 1.02 and the normalized growth (locus YBR279W, strain paf1, active compounds read low) was 1.02. It also gave a normalized growth (locus YCL011C, strain gbp2, active compounds read low) of 1.04, a normalized growth (locus YCL016C, strain dcc1, active compounds read low) of 1.02 and a normalized growth (locus YCL029C, strain bik1, active compounds read low) of 0.998. For the same molecule, the normalized growth (locus YCL069W, strain vba3, active compounds read low) was 1.03, the normalized growth (locus YCR088W, strain abp1, active compounds read low) was 1.04 and the normalized growth (locus YDL005C, strain med2, active compounds read low) was 1.05. The normalized growth (locus YDL035C, strain GPR1, active compounds read low) was 1.03, the normalized growth (locus YDL040C, strain nat1, active compounds read low) was 1.04 and the normalized growth (locus YDL074C, strain BRE1, active compounds read low) was 1.04. It also gave a normalized growth (locus YDL101C, strain DUN1, active compounds read low) of 1.02, a normalized growth (locus YDL185W, strain tfp1, active compounds read low) of 1.01 and a normalized growth (locus YDL192W, strain arf1, active compounds read low) of 1. The normalized growth (locus YDR001C, strain nth1, active compounds read low) was 1.03, the normalized growth (locus YDR069C, strain doa4, active compounds read low) was 0.995 and the normalized growth (locus YDR101C, strain arx1, active compounds read low) was 1.02. For the same molecule, the normalized growth (locus YDR137W, strain rgp1, active compounds read low) was 1.03, the normalized growth (locus YDR159W, strain sac3, active compounds read low) was 1.1 and the normalized growth (locus YDR162C, strain NBP2, active compounds read low) was 1.03. For the same molecule, the normalized growth (locus YDR195W, strain ref2) was 1.04, the normalized growth (locus YDR297W, strain sur2, active compounds read low) was 1.02 and the normalized growth (locus YDR318W, strain mcm21, active compounds read low) was 1.02. For the same molecule, the normalized growth (locus YDR334W, strain swr1, active compounds read low) was 1.03, the normalized growth (locus YDR335W, strain msn5, active compounds read low) was 1.02 and the normalized growth (locus YDR388W, active compounds read low) was 0.995. The normalized growth (locus YDR392W, strain spt3, active compounds read low) was 1.03, the normalized growth (locus YDR502C, strain sam2, active compounds read low) was 1.03 and the normalized growth (locus YEL003W, strain gim4, active compounds read low) was 1.03. For the same molecule, the normalized growth (locus YEL037C, strain rad23, active compounds read low) was 1.02, the normalized growth (locus YEL061C, strain CIN8 (second series), active compounds read low) was 1.04 and the normalized growth (locus YEL061C, strain CIN8, active compounds read low) was 1.01. For the same molecule, the normalized growth (locus YER015W, strain faa2, active compounds read low) was 1.01, the normalized growth (locus YER016W, strain bim1, active compounds read low) was 1.04 and the normalized growth (locus YER110C, active compounds read low) was 1.03. The normalized growth (locus YER111C, strain swi4, active compounds read low) was 1.01, the normalized growth (locus YER155C, strain BEM2 (second series), active compounds read low) was 1.08 and the normalized growth (locus YER155C, strain BEM2, active compounds read low) was 1.05. It also gave a normalized growth (locus YER167W, strain BCK2, active compounds read low) of 1.02, a normalized growth (locus YFR010W, strain ubp6, active compounds read low) of 1.03 and a normalized growth (locus YGL078C, strain dbp3, active compounds read low) of 1.01. It also gave a normalized growth (locus YGL086W, strain mad1, active compounds read low) of 1.02, a normalized growth (locus YGL167C, strain pmr1, active compounds read low) of 1.03 and a normalized growth (locus YGL173C, strain kem1, active compounds read low) of 1.03. The normalized growth (locus YGL227W, strain vid30, active compounds read low) was 1.05, the normalized growth (locus YGL240W, strain doc1, active compounds read low) was 1.06 and the normalized growth (locus YGL248W, strain PDE1, active compounds read low) was 0.998. The normalized growth (locus YGL253W, strain hxk2, active compounds read low) was 1.05, the normalized growth (locus YGR135W, strain pre9, active compounds read low) was 1.01 and the normalized growth (locus YGR252W, strain gcn5, active compounds read low) was 1.01. It also gave a normalized growth (locus YHR013C, strain ard1, active compounds read low) of 1.05, a normalized growth (locus YHR027C, strain rpn1, active compounds read low) of 1.02 and a normalized growth (locus YHR030C, strain SLT2, active compounds read low) of 0.985. The normalized growth (locus YHR079C, strain IRE1 (second series), active compounds read low) was 1.02, the normalized growth (locus YHR079C, strain IRE1, active compounds read low) was 0.999 and the normalized growth (locus YHR094C, strain hxt1, active compounds read low) was 1.02. For the same molecule, the normalized growth (locus YHR129C, strain ARP1, active compounds read low) was 1.01, the normalized growth (locus YHR142W, strain chs7, active compounds read low) was 1.05 and the normalized growth (locus YHR200W, strain rpn10, active compounds read low) was 0.994. The normalized growth (locus YIL066C, strain RNR3, active compounds read low) was 1.02, the normalized growth (locus YIL073C, strain SPO22, active compounds read low) was 1.1 and the normalized growth (locus YIL125W, strain kgd1, active compounds read low) was 1.02. The normalized growth (locus YIR030C, strain dcg1, active compounds read low) was 1.01, the normalized growth (locus YJL092W, strain hpr5, active compounds read low) was 1.03 and the normalized growth (locus YJL095W, strain BCK1 (second series), active compounds read low) was 1.02. For the same molecule, the normalized growth (locus YJL095W, strain BCK1, active compounds read low) was 0.995 and 1.01, the normalized growth (locus YJL115W, strain asf1, active compounds read low) was 1.05 and the normalized growth (locus YJL129C, strain trk1, active compounds read low) was 1.14 [resistant] (active). The normalized growth (locus YJL134W, strain LCB3, active compounds read low) was 1.02, the normalized growth (locus YJL154C, strain vps35, active compounds read low) was 1.04 and the normalized growth (locus YJL164C, strain tpk1, active compounds read low) was 1.01. It also gave a normalized growth (locus YJL166W, strain qcr8, active compounds read low) of 1.05, a normalized growth (locus YJL168C, strain set2, active compounds read low) of 1.02 and a normalized growth (locus YJL187C, strain SWE1 (second series), active compounds read low) of 0.997. It also gave a normalized growth (locus YJR043C, strain POL32, active compounds read low) of 1.03.
